The values below come from PubChem BioAssay AID2184 (The Scripps Research Institute Molecular Screening Center, 2009).

Molecules are shown by their SMILES. The list shows a part of the results. A number with no mark means an inactive call. The source made the active and inactive calls. No stated cut-off is given here; in the data, active means inhibition above about 0.66%; inactive means the rest.

The term inhibition denotes the relative decrease from the control value, in per cent.

The assay deals with Beta-lactamase TEM (Escherichia coli) (UniProt P62593). Kind of assay: TEM-1 inhibition (serine beta-lactamase), epi-absorbance biochemical counter-screen, VIM-2/IMP-1 inhibitor project (AID 2184). The settings on record: TEM-1 beta-lactamase, nitrocefin absorbance inhibition; at 5.6 µM; active compounds read high. In general terms: The purpose of a counterscreen is to sort out artefacts and off-target activity.
Chain of Beta-lactamase TEM (Escherichia coli) (P62593 whole entry, looked up): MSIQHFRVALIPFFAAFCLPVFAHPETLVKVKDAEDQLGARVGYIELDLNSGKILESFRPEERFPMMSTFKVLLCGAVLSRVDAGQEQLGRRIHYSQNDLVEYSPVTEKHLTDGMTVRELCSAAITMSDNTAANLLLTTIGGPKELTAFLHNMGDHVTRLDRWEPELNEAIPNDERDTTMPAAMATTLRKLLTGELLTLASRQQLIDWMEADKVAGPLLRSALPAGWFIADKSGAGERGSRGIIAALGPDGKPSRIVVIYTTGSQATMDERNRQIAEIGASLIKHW
`NC(=O)c1ccc(NC(=O)COC(=O)c2c3c(nc4ccccc24)/C(=C\c2ccc4c(c2)OCO4)CCC3)cc1`: the inhibition was -4.26%.

Consider `CN1C(=O)c2cccc3c(N)ccc(c23)C1=O`, for which the inhibition was 49.7% (active).

Consider `COc1cc(/C=C2/SC(=S)N(Cc3ccccc3)C2=O)cc(OC)c1O`, for which the inhibition was 12.7% (active).

Regarding `Oc1ccc2ccc3cccc[n+]3c2c1`, the inhibition was 25.5% (active).

Take `c1ccc(-c2nccc(-c3ccc(-n4cnc5ccccc54)cc3)n2)nc1`: the inhibition was -3.39%.

As to `C/C(=N\Nc1ccc(S(N)(=O)=O)cc1[N+](=O)[O-])c1cccs1`, the inhibition is 1.6% (active).

Regarding `Cc1cc2nc3c(=O)n(Cc4ccccc4)c(=O)[nH]c3nc2cc1N`, the inhibition was 30.2% (active).

As to `NS(=O)(=O)c1ccc(NC(=O)COC(=O)c2c3c(nc4ccccc24)/C(=C\c2ccc4c(c2)OCO4)CCC3)cc1`, the inhibition was -4.87%.

With `CCC(=C/c1sc2ccc3ccccc3c2[n+]1C)/C=C1\Sc2ccc3ccccc3c2N1C`, the inhibition is -0.12%.

`Nc1c(C(=O)c2cccs2)sc2nsc(SCCN3CCCCC3)c12`: the inhibition was 23.4% (active).

For the compound `Cc1nn(C)cc1N1C(=O)c2cccc3c(N)ccc(c23)C1=O`, the inhibition is 43.9% (active).
